Among all 5,500 compounds or so, about 2,000 (36%) were called active. Not shown: some 18% with an inconclusive outcome. Rule as the data show it: active = normalized growth mostly below about 0.91 (no sharp cut-off); inconclusive = no clear call, values can overlap the other calls; inactive = mostly above about 0.92. Some of the results follow.
Assay: chemical genetic growth profiling, strain panel (AID 1159580);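 also: tested at 20 µM; growth read once vehicle control cultures reached saturation at 30 °C; 1 = growth at the plate median or of vehicle wells; lower values mean less growth of the strain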
Conditions: growth OD

Measured: normalized growth

C[C@@H]1CC[C@@]2(OC1)OC1C(O)C3C4CC[C@H]5C[C@H](O[C@@H]6O[C@H](CO)[C@H](O[C@@H]7O[C@H](CO)[C@@H](O)[C@H](O[C@@H]8OC[C@@H](O)[C@H](O)[C@H]8O)[C@H]7O[C@@H]7O[C@H](CO)[C@H](O)[C@H](O[C@@H]8O[C@H](CO)[C@@H](O)[C@H](O)[C@H]8O)[C@H]7O)[C@H](O)[C@H]6O)[C@H](O)C[C@]5(C)C4CC[C@]3(C)C1[C@@H]2C (stereo partly specified)
active: S. cerevisiae deletion strains, locus YJR043C, strain POL32, active compounds read low 0.0654 | S. cerevisiae deletion strains, locus YJR066W, strain TOR1, active compounds read low -0.00057 | S. cerevisiae deletion strains, locus YKL009W, strain mrt4, active compounds read low 0.0811 | S. cerevisiae deletion strains, locus YKL068W, active compounds read low 0.0538 | S. cerevisiae deletion strains, locus YKL085W, strain MDH1 (second series), active compounds read low 0.0597 | S. cerevisiae deletion strains, locus YKL085W, strain MDH1, active compounds read low 0.0597 | S. cerevisiae deletion strains, locus YKR001C, strain vps1, active compounds read low 0.0628 | S. cerevisiae deletion strains, locus YLR039C, strain RIC1, active compounds read low 0.0908 | S. cerevisiae deletion strains, locus YLR058C, strain SHM2, active compounds read low 0.0509 | S. cerevisiae deletion strains, locus YLR102C, strain apc9, active compounds read low 0.0549 | S. cerevisiae deletion strains, locus YLR113W, strain HOG1, active compounds read low 0.124 | S. cerevisiae deletion strains, locus YLR262C, strain YPT6 (second series), active compounds read low 0.598 | S. cerevisiae deletion strains, locus YLR262C, strain YPT6, active compounds read low 0.112 | S. cerevisiae deletion strains, locus YLR268W, strain sec22, active compounds read low 0.0616 | S. cerevisiae deletion strains, locus YLR371W, strain rom2, active compounds read low 0.0571 | S. cerevisiae deletion strains, locus YLR418C, strain cdc73, active compounds read low 0.0973 | S. cerevisiae deletion strains, locus YML016C, strain PPZ1, active compounds read low 0.0492 | S. cerevisiae deletion strains, locus YML032C, strain rad52, active compounds read low 0.0633 | S. cerevisiae deletion strains, locus YML124C, strain tub3, active compounds read low 0.0557 | S. cerevisiae deletion strains, locus YMR078C, strain ctf18, active compounds read low 0.064 | S. cerevisiae deletion strains, locus YMR223W, strain ubp8, active compounds read low 0.0562 | S. cerevisiae deletion strains, locus YMR263W, strain SAP30, active compounds read low 0.055 | S. cerevisiae deletion strains, locus YMR307W, strain GAS1, active compounds read low 0.13 | S. cerevisiae deletion strains, locus YNL067W, strain RPL9B, active compounds read low 0.0474 | S. cerevisiae deletion strains, locus YNL153C, strain GIM3, active compounds read low 0.0551 | S. cerevisiae deletion strains, locus YNL183C, strain NPR1, active compounds read low -0.00129 | S. cerevisiae deletion strains, locus YNL233W, strain BNI4, active compounds read low 0.0568 | S. cerevisiae deletion strains, locus YNL250W, strain rad50, active compounds read low 0.0602 | S. cerevisiae deletion strains, locus YNL271C, strain bni1, active compounds read low 0.0573 | S. cerevisiae deletion strains, locus YNL298W, strain CLA4, active compounds read low 0.0588 | S. cerevisiae deletion strains, locus YNL307C, strain MCK1, active compounds read low 0.063 | S. cerevisiae deletion strains, locus YNR052C, strain pop2, active compounds read low 0.0596 | S. cerevisiae deletion strains, locus YOL006C, strain TOP1, active compounds read low 0.131 | S. cerevisiae deletion strains, locus YOL012C, strain htz1 0.172 | S. cerevisiae deletion strains, locus YOL147C, strain pex11, active compounds read low 0.0607 | S. cerevisiae deletion strains, locus YOR061W, strain CKA2, active compounds read low 0.0464 | S. cerevisiae deletion strains, locus YOR069W, strain VPS5, active compounds read low 0.05 | S. cerevisiae deletion strains, locus YOR136W, strain idh2, active compounds read low 0.0668 | S. cerevisiae deletion strains, locus YOR144C, strain elg1, active compounds read low 0.0588 | S. cerevisiae deletion strains, locus YOR184W, strain ser1, active compounds read low 0.0693 | S. cerevisiae deletion strains, locus YOR231W, strain MKK1, active compounds read low 0.0965 | S. cerevisiae deletion strains, locus YOR316C, strain cot1, active compounds read low 0.0539 | S. cerevisiae deletion strains, locus YPL106C, strain sse1, active compounds read low 0.671 | S. cerevisiae deletion strains, locus YPL241C, strain CIN2, active compounds read low 0.0482 | S. cerevisiae deletion strains, locus YPL256C, strain CLN2, active compounds read low 0.109 | S. cerevisiae deletion strains, locus YPR119W, strain clb2, active compounds read low 0.0604 | S. cerevisiae deletion strains, locus YPR141C, strain kar3, active compounds read low 0.0605 | S. cerevisiae deletion strains, locus YPR163C, strain tif3, active compounds read low 0.0646 | S. cerevisiae deletion strains, locus YPR167C, strain met16, active compounds read low 0.0578 | S. cerevisiae deletion strains, strain wtn01, active compounds read low 0.0611 | S. cerevisiae strains, strain wild type, active compounds read low 0.0496
inactive: S. cerevisiae deletion strains, locus YKL160W, strain elf1, active compounds read low 1.01 | S. cerevisiae deletion strains, locus YKR026C, strain gcn3, active compounds read low 1.03 | S. cerevisiae deletion strains, locus YKR091W, strain srl3, active compounds read low 1.02 | S. cerevisiae deletion strains, locus YLL001W, strain dnm1, active compounds read low 0.962 | S. cerevisiae deletion strains, locus YLL026W, active compounds read low 1.01 | S. cerevisiae deletion strains, locus YLL041C, strain sdh2, active compounds read low 1.02 | S. cerevisiae deletion strains, locus YLR027C, strain aat2, active compounds read low 1.01 | S. cerevisiae deletion strains, locus YLR221C, strain rsa3, active compounds read low 0.926 | S. cerevisiae deletion strains, locus YLR258W, strain gsy2, active compounds read low 1.02 | S. cerevisiae deletion strains, locus YLR320W, strain mms22, active compounds read low 0.985 | S. cerevisiae deletion strains, locus YLR342W, strain FKS1, active compounds read low 0.991 | S. cerevisiae deletion strains, locus YLR357W, strain rsc2, active compounds read low 0.875 | S. cerevisiae deletion strains, locus YLR370C, strain arc18, active compounds read low 1.02 | S. cerevisiae deletion strains, locus YLR384C, strain iki3, active compounds read low 1.04 | S. cerevisiae deletion strains, locus YML120C, strain ndi1, active compounds read low 0.925 | S. cerevisiae deletion strains, locus YMR058W, strain fet3, active compounds read low 1.01 | S. cerevisiae deletion strains, locus YMR125W, strain sto1, active compounds read low 1.03 | S. cerevisiae deletion strains, locus YMR129W, active compounds read low 1.03 | S. cerevisiae deletion strains, locus YMR205C, strain PFK2, active compounds read low 0.977 | S. cerevisiae deletion strains, locus YNL071W, strain lat1, active compounds read low 1.03 | S. cerevisiae deletion strains, locus YNL209W, strain ssb2, active compounds read low 1.03 | S. cerevisiae deletion strains, locus YNL248C, strain rpa49, active compounds read low 1.02 | S. cerevisiae deletion strains, locus YNL322C, strain KRE1 (second series), active compounds read low 1.04 | S. cerevisiae deletion strains, locus YNR049C, strain mso1, active compounds read low 1.03 | S. cerevisiae deletion strains, locus YOR001W, strain rrp6, active compounds read low 0.939 | S. cerevisiae deletion strains, locus YOR070C, strain gyp1, active compounds read low 1.02 | S. cerevisiae deletion strains, locus YOR080W, strain dia2, active compounds read low 1.04 | S. cerevisiae deletion strains, locus YOR083W, strain WHI5, active compounds read low 0.974 | S. cerevisiae deletion strains, locus YOR106W, strain vam3, active compounds read low 0.919 | S. cerevisiae deletion strains, locus YOR265W, strain rbl2, active compounds read low 1.04 | S. cerevisiae deletion strains, locus YOR270C, strain vph1, active compounds read low 0.99 | S. cerevisiae deletion strains, locus YOR290C, strain snf2, active compounds read low 0.964 | S. cerevisiae deletion strains, locus YPL051W, strain arl3, active compounds read low 0.95 | S. cerevisiae deletion strains, locus YPL078C, strain atp4, active compounds read low 0.968 | S. cerevisiae deletion strains, locus YPL240C, strain hsp82, active compounds read low 1

— PubChem BioAssay AID1159580 (chemical genetic matrix, 2015)
